# Source: PubChem BioAssay
# A selection: hits, their analogues and other compounds. The true share with any hit is near 2.5%.
# D2 antag: antagonists of human D2 dopamine receptor | P14416 | HEK293 TREx D2 cells, calcium flux, dopamine EC80 | inhibition, % at 10 µM | 340,000 compounds, 2% hits | AID 485344; in the data active = inhibition above about 30%; inactive = below that, where a call was filed; also: 0% is about no effect
# Target sequence (P14416 whole entry, looked up): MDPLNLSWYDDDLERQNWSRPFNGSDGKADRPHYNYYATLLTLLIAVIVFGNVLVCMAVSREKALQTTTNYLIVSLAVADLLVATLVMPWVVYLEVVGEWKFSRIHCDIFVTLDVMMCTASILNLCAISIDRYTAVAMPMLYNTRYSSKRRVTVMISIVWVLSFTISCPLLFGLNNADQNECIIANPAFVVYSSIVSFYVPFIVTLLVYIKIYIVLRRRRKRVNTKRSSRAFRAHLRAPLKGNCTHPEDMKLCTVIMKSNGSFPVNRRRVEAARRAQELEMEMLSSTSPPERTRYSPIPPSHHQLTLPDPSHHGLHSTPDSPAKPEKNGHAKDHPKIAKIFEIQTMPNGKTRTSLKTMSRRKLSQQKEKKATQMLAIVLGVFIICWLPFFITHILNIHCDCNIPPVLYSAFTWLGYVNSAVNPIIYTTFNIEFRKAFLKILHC
#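 Compounds are added to dye-loaded, induced HEK293 T-REx cells coupled to calcium release via D2; after a 3 min kinetic read an EC80 dopamine stimulus is given and fluorescence is recorded for 3 more min.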
# D2 PAM-1: D2 dopamine receptor (human) potentiation; 340,000 compounds, 0.34% hits; potentiation, % at 10 µM; P14416; HEK293 T-REx D2, calcium flux, EC20 dopamine potentiation;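 active = potentiation over 3 SD above the plate norm, cut at about 30% in these data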; also: 0% is about no effect
#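 Tetracycline-induced HEK293 T-REx cells force-coupled to calcium signalling expressed D2; compounds were pin-added after a 10 s baseline, read kinetically 180 s, then an EC20 dopamine challenge followed with a further 180 s calcium read.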
# D2 ag-1: human D2 receptor agonism in beta-arrestin assay; P14416; activation, % (no concentration beside the values); DiscoveRx PathHunter D2 beta-arrestin, luminescence, 90 min; 100% = 57 uM dopamine signal; 360,000 compounds, 0.084% hits; in the data active = activation above about 40%
#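 DiscoveRx PathHunter D2 beta-arrestin cells (2,100/well) attached overnight, then compound-stimulated 90 min at 37 C in HBSS/10 mM HEPES/0.1% Tween-20 buffer; beta-galactosidase complementation read by luminescence after 1 h at ambient temperature. Dopamine 57 uM final (EC100) as control.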
# Apoferritin bind: binds horse apoferritin like a general anesthetic | P02791 | apoferritin/1-aminoanthracene competitive binding, fluorescence | Potency, µM (series often up to 77.5 µM), without a hit: at the highest dose activity change, negative = displacement, most hits filed as inhibitors | 350,000 compounds, 0.074% hits; also: potency is read from the fitted curve at half-maximal effect; % is scaled to controls: 0 for no effect and ±100 for the full control effect; nearly all actives have a fitted effect of over 20% in size
#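 Probe: 1-aminoanthracene (50% saturated, PBS). Protein: horse-spleen apoferritin, 10 uM. Incubation: 10 min, room temperature. Detection: 380 nm excitation, 535 nm emission. Analysis: normalized response, four-parameter Hill.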
# D2 ag-2: activates the human D2 dopamine receptor; P14416; HEK293 T-REx D2 cells, calcium flux agonist mode; activation, % at 2 µM; 340,000 compounds, 0.53% hits; AID 485358;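 active = activation over 3 SD above normal in the single-dose calcium agonist read, cut at about 30% in these data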; also: 0% is about no effect
#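 HEK293 Trex D2 cells, tetracycline-induced, o/n 30 C 5% CO2; no-wash Ca dye, RT 30–90 min; 10-cycle baseline, 23 nl cpd added, kinetic Ca read 180 s; agonist hits = positive Ca response.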
# D2 PAM-2: positive allosteric modulators of human D2 dopamine receptor | DiscoveRx D2 beta-arrestin cells, luminescence, 90 min; 100% = 57 uM dopamine signal | 360,000 compounds, 0.23% hits | P14416 | potentiation, % (test concentration not listed); in the data active = potentiation above about 50%
#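 D2 cells co-treated with compound plus 50 nM dopamine (EC20) for 90 min at 37 deg C to detect potentiation. Beta-arrestin recruitment was read as enzyme-fragment luminescence after 1 h at ambient temperature. Full response was set by 57 uM dopamine.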
# D3 ag: confirmation of human D3 dopamine receptor agonists, beta-arrestin; DiscoveRx D3 beta-arrestin cells, luminescence, 90 min; Potency, µM (titrated, usually from 76.9 µM), inactives show top-dose activation, usual class: activators; shares compounds with D2 ag-2; 2,300 compounds, 4% hits;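 also: potency is read from the fitted curve at half-maximal effect; 100% = dopamine control response; nearly all actives have a fitted effect of over 70% in size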
# D2 ag-3: D2 receptor agonism, beta-arrestin counterscreen; shares compounds with D2 ag-2; DiscoveRx PathHunter D2 beta-arrestin, luminescence, 90 min; response scale: percent relative to full dopamine signal; Potency, µM (titrated, usually from 76.9 µM), for the others: at the highest dose activation, actives largely listed as activators; 2,300 compounds, 5.9% hits; AID 720507; also: potency is read from the fitted curve at half-maximal effect; % of control where 0% means no effect; nearly all actives have a fitted effect of over 70% in size
# * marks the source's active call; other numbers are inactive results; i = inactive; ? = inconclusive; . = not tested or not shown; [ ] = remark or other dose. Unless noted, calls follow the shape of the dose curve; as a rule, active = well fitted curve in the direction sought with a large enough effect; inconclusive = small, poorly fitted or top-dose-only effect, or another doubt; inactive = no such curve, though single readings can be large; an effect the other way counts as inactive or inconclusive.
SMILES,D2 antag,D2 PAM-1,D2 ag-1,Apoferritin bind,D2 ag-2,D2 PAM-2,D3 ag,D2 ag-3
Cc1ccc(-c2c(C(=O)N/N=C/c3ccoc3)nnn2-c2nonc2N)cc1,10,11,-2,-16%,1,-2,-9%,-4%
O=C(N/N=C/c1ccncc1)C1CC1(c1ccccc1)c1ccccc1 (stereo unspecified),7,10,-1,0%,5,-16,.,.
Cc1ccc(C(C)(C)NC(=O)C2CCC(=O)N(C3CCCCCC3)C2)cc1 (stereo unspecified),-16,-4,0,-9%,0,6,.,.
Fc1ccccc1N1CCN(C2CCCN(Cc3ccccc3C(F)(F)F)C2)CC1 (stereo unspecified),.,-9,-2,-16%,.,-4,3%,21%
CN(C)c1ccc(/C=C(\NC(=O)c2ccccc2)C(=O)N/N=C/c2ccc(C(=O)O)cc2)cc1,12,8,-4,-17%,-1,-5,.,.
CC(CCc1ccccc1)NC(=O)CN1CCSc2ccccc21 (stereo unspecified),.,.,-2,-5%,.,-10,.,.
O=C(CCN1CCN(c2ccccc2)CC1)Nc1ccccc1F,71*,-16,?,-7%,71*,-18,?,25%
Cc1c(NS(=O)(=O)c2cccc(C(=O)N3CCCC3)c2)c(=O)n(-c2ccccc2)n1C,.,.,2,.,.,-21,.,.
COc1ccc(-c2cc(=O)oc3cc(OC(C)C(=O)NC(Cc4c[nH]c5ccc(O)cc45)C(=O)O)ccc23)cc1 (stereo unspecified),-22,-5,4,-11%,5,-14,.,.
CCCCC(=O)Nc1ccc2c(c1)nc(CCN1CCN(c3ccccn3)CC1)n2C,51*,-24,14,4%,67*,-5,?,?
c1ccc(C2=Nn3c(Cn4nnc5ccccc54)nnc3SC2)cc1,25,2,-6,-8%,0,-7,.,.
O=C(NCc1ccccc1)/C(=C/c1cccc([N+](=O)[O-])c1)NC(=O)c1ccco1,-5,2,2,5%,-3,2,.,.
CN(C)c1ccc2c3c(cccc13)C(=O)N(c1ccccc1)C2=O,16,-6,.,-8%,8,.,.,.
Nc1ccc(C(=O)N/N=C2\CCCc3c2[nH]c2ccccc32)cc1,.,.,-4,-1%,.,4,.,.
O=C(NCCCN1CCN(c2cccc(Cl)c2)CC1)C1CCC(=O)N1Cc1ccccc1Cl (stereo unspecified),40*,-23,2,-22%,50*,-49,6%,?
CCOc1ccc(S(=O)(=O)N2CCCCC2)c(C)c1C,12,-7,-3,-20%,-2,1,-10%,-1%
CCCNC(=O)CNC(=S)N(Cc1cc(OC)c(OC)c(OC)c1)C1CCCC1,-4,-4,0,-4%,0,-17,.,.
Cc1nc(C(=O)NNC(=O)c2ccccc2)c(C(F)(F)F)o1,-10,5,-2,-4%,0,-1,.,.
C#CCCCO/N=C1/C[C@@H](O)[C@@H](O)[C@@H]2[C@@H]3C(=O)N(C(C)(C)C)C(=O)[C@H]3CC[C@@H]12,.,.,.,-3%[15.3 µM],.,.,.,.
CN(C)CC/C=C1/c2ccccc2Sc2c(O)cc(Cl)cc21,3,-3,-1,4%,1,-44,.,.
CCO[C@@H]1OC(C(=O)O)=C[C@H](c2csc3ccccc23)[C@H]1CCCO,32*,-6,-3,-2%,0,-4,-3%,-3%
O=C(Nc1cccc(S(=O)(=O)N2CCCCC2)c1)C1CCCN1S(=O)(=O)c1ccccc1F (stereo unspecified),22,-6,3,.,5,25,1%,16%
